S aureus helic: S. aureus DNA helicase inhibition; purified S. aureus helicase, fluorescence unwinding assay; 0.05% of 120,000 active; inhibition, % (concentration not given with the values); in the data active = inhibition above about 25%, passing the limit was not always enough
HCMV UL50-53 inh: cytomegalovirus nuclear egress complex inhibition; HTRF UL50-UL53 interaction, normalized percent inhibition; inhibition, % (no concentration beside the values); 0.15% of 190,000 active; AID 1918969; in the data active = inhibition above about 27%, passing the limit was not always enough
Sa growth inh: inhibitors of Staphylococcus aureus growth at 42 °C; relative growth, % (no concentration beside the values); S. aureus RN4220 growth, OD600, 20 h; active compounds read low; 0.53% of 170,000 active;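 active = relative growth at most 50% at the other temperature and 20+ points below 30 °C, or under 10% at both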
Each line names hits and unclear results; the compound was inactive in the other large screens; ! = not active in a repeat. Many of the other results were omitted from the sample, so hits are more common in it than they were.

O=c1[nH]c(=O)n(C2CCCO2)cc1F (centres undefined)	Sa growth inh 6.6!
C#Cc1ccc(C#C)cc1	none
Cc1ccc(-c2cccc3c(C(=O)N4CCN(c5ccccn5)CC4)cc(C)nc23)cc1	none (no result: S aureus helic, Sa growth inh)
CCCOC(=O)c1c(C)oc2c1cc(NS(=O)(=O)c1ccc(OCC)cc1)c1ccccc12	none (no result: S aureus helic)
Cc1ccc(Cl)cc1N1CCN(Cn2sc3ccccc3c2=O)CC1	Sa growth inh -0.4
CN1c2cc(Cl)ccc2-c2nc(SCC(=O)Nc3ccc(F)cc3F)ncc2S1(=O)=O	none (no result: S aureus helic, HCMV UL50-53 inh)
CS(=O)(=O)c1sc(Br)c2c1C(=O)CCC2	none (no result: S aureus helic)
O=C(CSc1nnc(SCC(=O)c2ccc[nH]2)s1)c1ccc[nH]1	none
NNC(=O)c1cc(N)c(=O)[nH]n1	none
N#CCc1c(C#N)c(N)nc(Nc2ccccc2)c1C#N	HCMV UL50-53 inh 72
CCc1cc(Br)ccc1NS(=O)(=O)CC	none
O=C(CCN1C(=O)c2ccccc2C1=O)Oc1ccc(Cl)cc1	none
CCCCN(C(=O)CN1CCc2ccccc21)c1c(N)n(Cc2ccccc2)c(=O)[nH]c1=O	none
O=C(NCC1CCCO1)c1ccc(N2C(=O)CCS2(=O)=O)cc1Cl (centres undefined)	none (no result: S aureus helic, Sa growth inh)
CCNc1nnc(-c2ccccc2)s1	none
CCOc1ccc(N2C(=O)c3ccccc3C2Nc2ccccc2OC)cc1 (centres undefined)	none (no result: HCMV UL50-53 inh)
Cc1ccc2c(c1)OCC(CC(=O)NCCCc1ccccc1)N2C (centres undefined)	none (no result: S aureus helic, Sa growth inh)
N#Cc1ccc(CSc2nc(-c3cccs3)c3c(c2C(=O)O)CCCC3)cc1	Sa growth inh 0.1
CC1CNc2c(cccc2S(=O)(=O)N[C@@H](CCCN=C(N)N)C(=O)N2CCC(C)CC2C(=O)O)C1 (some centres undefined)	none (no result: S aureus helic, Sa growth inh)
Cc1ccccc1NC(=O)C1CC2CSCN2C12C(=O)Nc1ccccc12 (centres undefined)	none (no result: S aureus helic, Sa growth inh)
Cc1cc(C)c2c(-n3cccc3)n[nH]c2n1	none (no result: S aureus helic, Sa growth inh)
O=C1NC(=O)C(=Cc2cc(Br)ccc2OCc2ccc(Cl)cc2)C(=O)N1	HCMV UL50-53 inh 50 (no result: S aureus helic, Sa growth inh)
CCN1CCN(Cc2cc(Cl)c3cccnc3c2O)CC1	none (no result: HCMV UL50-53 inh)
CC(C1CC1)n1nccc1NC(=O)c1cccc(S(C)(=O)=O)c1 (centres undefined)	none
CCN1/C(=C/c2scc[n+]2C)C=C(C)c2cc(OC)c3ccccc3c21	Sa growth inh -1.3 (no result: HCMV UL50-53 inh)
CO[C@@]12[C@H](COC(N)=O)C3=C(C(=O)C(C)=C(N)C3=O)N1C[C@@H]1N[C@@H]12	Sa growth inh 0.0 (no result: S aureus helic)
O=C(NC1CCCC1)c1cnc2sccn2c1=O	none (no result: S aureus helic, Sa growth inh)
COc1ccccc1OCCOc1c(Cl)cc(C=C2C(=O)NC(=O)NC2=O)cc1OC	HCMV UL50-53 inh 63 (no result: S aureus helic, Sa growth inh)
Cc1nc2ccccc2n1CCc1nc2c3ccccc3nc(=S)n2[nH]1	none
COc1cc(C=C2C(=O)NC(=O)NC2=O)cc(Cl)c1OCCOc1ccccc1C	HCMV UL50-53 inh 61 (no result: S aureus helic, Sa growth inh)
NC[C@H]1O[C@H](O[C@H]2[C@H](O)[C@@H](O[C@H]3O[C@H](CO)[C@@H](O)[C@H](N)[C@H]3O)[C@H](N)C[C@@H]2N)[C@H](N)[C@@H](O)[C@@H]1O	Sa growth inh -0.2 (no result: S aureus helic)
O=C(Nc1ccccc1)c1cc([N+](=O)[O-])ccc1Cl	none (no result: S aureus helic, Sa growth inh)
COc1ccc(C2=NS(=O)(=O)N(C)C(C(=O)Nc3ccn(Cc4ccc(C)cc4)n3)=C2)cc1	none (no result: S aureus helic, Sa growth inh)
Cc1oc2c(c1C(=O)NC(C)(C)C)C(=O)c1ccccc1C2=O	Sa growth inh 5.7
COc1cc(C=C2C(=O)NC(=O)NC2=O)cc(Br)c1OCC(C)C	HCMV UL50-53 inh 87 (no result: S aureus helic, Sa growth inh)
O=c1[nH]c(=O)n(C2CC(O)C(CO)O2)cc1F (centres undefined)	none (no result: S aureus helic, Sa growth inh)
CN(C)c1cnccn1	none (no result: S aureus helic, Sa growth inh)
O=C1CN(c2ccccc2)C(=O)N1	none (no result: HCMV UL50-53 inh)
Fc1ccc(CNc2nc3ccccc3c3nc(-c4ccccc4)nn23)cc1	none (no result: S aureus helic, Sa growth inh)
COc1ccc(-c2ccc(CNC(C)C)o2)cc1Cl	none (no result: S aureus helic, Sa growth inh)
CCCCCCCCCCCCC[N+](C)(C)Cc1ccccc1	Sa growth inh -0.8 (no result: S aureus helic)
CC(=O)Nc1sc2c(c1C#N)CCC2	none
O=C(Nc1ccc(Br)cc1)Nc1ccc2nc3n(c(=O)c2c1)CCCC3	none (no result: S aureus helic, Sa growth inh)
N#C/C(=N\Nc1ccc(F)cc1)C(N)=S	Sa growth inh 0.0
N#CC1COc2ccccc2O1 (centres undefined)	none
COc1cc(C=C2C(=O)NC(=O)NC2=O)cc(Cl)c1OCCOc1cccc(C)c1	HCMV UL50-53 inh 44 (no result: S aureus helic, Sa growth inh)
CCOc1cc(/C=C2/SC(=N)N(c3nccs3)C2=O)ccc1OCCN1CCOCC1	Sa growth inh 8.0
Oc1cc2c(cc1C(c1ccc(C(F)(F)F)cc1)N1CCOCC1)OCO2 (centres undefined)	none (no result: S aureus helic)
COc1ccccc1NC(=O)Nc1ccnn1Cc1ccccc1	HCMV UL50-53 inh 85
Oc1ccc(Cl)cc1-c1csnn1	none
Nc1ncc(S(=O)(=O)N2CCCCC2)cn1	none (no result: S aureus helic, Sa growth inh)
CCNC(=O)c1ccc(-n2c(C)ccc2C)cc1	S aureus helic 29
